Values joined by “and” are separate entries in the source; they are usually repeats but may differ in a detail not shown here. Equal entries are not always repeated. The panel holds about 83,000 compounds, 20% with a hit somewhere; the sample as a whole holds those more often.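 Each cell line was grown in a 96-well plate and treated with one concentration of compound for 48 hours. Values below 10 were considered active.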 Active and inactive are the calls of the source.
System: RPMI-8226 leukemia
Experiment: NCI-60 one-dose screen, 48 h (100 = growth as untreated, 0 = no growth, -100 = all killed)
Details: 10 µM unless noted

Question: For `O=C(/C=C/Nc1ccc(S(=O)(=O)Nc2ncccn2)cc1)c1ccc(N=Cc2c(O)[nH]c3ccccc23)cc1`, which growth is on record?
Answer: Its growth is 86.4% (inactive).

Question: `CCCCCN1C(=O)/C(=c2\sc3n(c2=O)C2C(NN=3)N(CC)C(=O)N2CC)c2cccc(C)c21` (stereo unspecified) was tested. Which growth did it give?
Answer: Its growth is 39.1% (inactive).

Question: For `C#C[C@]1(O)CC[C@H]2[C@@H]3CC=C4c5sc(Nc6ncccc6C)nc5CC[C@]4(C)[C@H]3CC[C@@]21C`, which growth is on record?
Answer: Its growth is -36.2% (active).

Question: Which growth does the source give for `O=C1CSC(c2cn(-c3ccccc3)nc2-c2ccc(Cl)cc2)N1c1ccccc1` (stereo unspecified) here?
Answer: The growth was 103% (inactive).

Question: With `CC(=O)Nc1ccccc1-c1nc2ccccc2s1` as the compound, how does the growth read?
Answer: Its growth is 113% (inactive).

Question: How did the growth turn out when `O=C(/C=C/c1cccc(Br)c1)c1cccc(OCCCCOc2cccc(C(=O)/C=C/c3cccc(Br)c3)c2)c1` was run?
Answer: Its growth is 56.8% (inactive).

Question: Which growth does the source give for `C/C(=C(\c1ccc(O)cc1)c1ccc(OCCN2CCCCCC2)cc1)c1ccc(Cl)cc1` here?
Answer: The growth was -2.67% (active).

Question: For `Clc1ccc(CSc2nnc(-c3ccc(Cl)cc3)n2-c2ccccc2)cc1`, which growth is on record?
Answer: The growth was 94.4% (inactive).

Question: How did the growth turn out when `O=C(CCCCCCNC(=O)C(O)(O)C(F)(F)F)Nc1nc2ccccc2s1` was run?
Answer: The growth was 13.5% (inactive).

Question: Which growth does the source give for `CC(C)NC(=O)c1cc(-c2ccc(NC(=O)Nc3ccc(F)c(C(F)(F)F)c3)cc2)nc2cccnc12` here?
Answer: The growth was 89.8% (inactive).

Question: With `COc1ccc(-c2cnc(NC(=O)CCCCCCNC(=O)C(O)(O)C(F)(F)F)s2)cc1` as the compound, how does the growth read?
Answer: The growth was 14% (inactive).

Question: How did the growth turn out when `C/C=C/CC(C)C(O)[C@H](NC(=O)[C@@H]1CCCN1C(=O)[C@](C)(CC)NC(=O)CCCCCCCCC)C(=O)N[C@@](C)(CC)C(=O)N[C@@H](CCC(N)=O)C(=O)N[C@H](CCC(N)=O)C(=O)NC(C)(C)C(=O)NC(C)(C)C(=O)N[C@@H](CCC(N)=O)C(=O)N[C@H](CC(C)C)C(=O)N[C@H](CO)CC(C)C` (stereo partly specified) was run?
Answer: The growth was 50.5% (inactive) and -38.3% (active).

Question: How did the growth turn out when `CC1CC(=O)C2=C(C1)Nc1ccc(Br)cc1CC2c1c[nH]c2ccc(Br)cc12` (stereo unspecified) was run?
Answer: Its growth is 42.8% (inactive).

Question: Which growth does the source give for `CC(C)(C)Nc1nc2c(OCCc3ccccc3)cccn2c1-c1cccc(Oc2ccccc2)c1` here?
Answer: Its growth is 4.94% (active).

Question: `CCCC/C(=C\c1ccc(O)c(O)c1)C(=O)NC(Cc1ccccc1)C(=O)C(=O)NCCc1ccc(OC)cc1` (stereo unspecified) was tested. Which growth did it give?
Answer: Its growth is 89.7% (inactive).

Question: For `COC(=O)c1cccc(NC2=C(Cl)C(=O)c3nc(C)ccc3C2=O)c1`, which growth is on record?
Answer: Its growth is 3.31% (active).

Question: For `NC1CC2(CCN(c3cnc(C(=O)Nc4cc(F)cc5cccnc45)cn3)CC2)C1`, which growth is on record?
Answer: The growth was 61.1% (inactive).

Question: Which growth does the source give for `COC(=O)c1ccc(NC2=C(Cl)C(=O)c3nc(C)ccc3C2=O)cc1` here?
Answer: Its growth is 36.9% (inactive).

Question: How did the growth turn out when `CC(Nc1c(C#N)cnc2ccc(-c3cncc(-c4n[nH]c(=O)o4)c3)cc12)c1ccccc1` (stereo unspecified) was run?
Answer: The growth was 10.5% (inactive).

Question: For `CC(=O)OC[C@]12CC[C@@H](C(=O)/C=C/c3cccnc3)[C@@H]1[C@H]1CC[C@@H]3[C@@]4(C)CC[C@H](OC(C)=O)C(C)(C)[C@@H]4CC[C@@]3(C)[C@]1(C)CC2`, which growth is on record?
Answer: The growth was -5.49% (active).

Question: `CC(O)c1cccc(/C(N)=N/C(N)=N/c2nc3ccccc3s2)c1` (stereo unspecified) was tested. Which growth did it give?
Answer: The growth was 67.3% (inactive).

Question: With `CC(C)=CCC[C@](C)(O)[C@H]1CC[C@]2(C)[C@@H]1CC[C@@H]1[C@@]3(C)CC[C@H](N)C(C)(C)[C@@H]3CC[C@]12C` as the compound, how does the growth read?
Answer: The growth was -9.63% (active).

Question: `Cc1ccc2c(n1)C(=O)C(Cl)=C(Nc1cccc(C)c1C)C2=O` was tested. Which growth did it give?
Answer: Its growth is -12.7% (active).

Question: For `C[C@]12CC[C@H]3[C@@H](CC=C4C[C@@H](O)CC[C@@]43C)[C@@H]1CC[C@@H]2[C@](C)(O)CCc1cccnc1`, which growth is on record?
Answer: The growth was 33.1% (inactive).

Question: Which growth does the source give for `CN1CCN(c2ccc(Nc3nc(NCCCNS(=O)(=O)c4ccc(C(F)(F)F)cc4)c4sccc4n3)cc2)CC1` here?
Answer: The growth was -9.61% (active).

Question: How did the growth turn out when `Cc1ccc2c(n1)C(=O)C(Cl)=C(Nc1cccc(C(F)(F)F)c1)C2=O` was run?
Answer: The growth was -17.6% (active).

Question: `O=C(CN1CCN(c2cc(=O)[nH]c3ccc(F)cc23)CC1)N(c1ccccc1)c1ccccc1` was tested. Which growth did it give?
Answer: Its growth is 115% (inactive).

Question: With `Cc1[nH]c(C(=O)Nc2ccc(C(N)=O)cc2N2CCOC(C)C2)c(Cl)c1Cl` (stereo unspecified) as the compound, how does the growth read?
Answer: Its growth is 107% (inactive).

Question: Which growth does the source give for `CC1(C)CC[C@]2(C(=O)O)CC[C@]3(C)C(=CC[C@@H]4[C@@]5(C)CC[C@H](NOCCCN)C(C)(C)[C@@H]5CC[C@]43C)[C@@H]2C1` here?
Answer: Its growth is 34.7% (inactive).

Question: Which growth does the source give for `Cc1ccc2c(n1)C(=O)C(Cl)=C(Nc1ccc(C#N)cc1)C2=O` here?
Answer: The growth was 55.1% (inactive).

Question: Which growth does the source give for `CC(=O)Nc1nc(C)c(-c2csc(Nc3ccccc3)n2)s1` here?
Answer: The growth was 27.4% (inactive).
